# Laboratory results from PubChem BioAssay (NCATS).
# Unmarked numbers belong to inactive results. Results filed as inconclusive are left out. A call without a number means that no potency is given here. Active and inactive are the calls of the source. Unless noted, calls follow the shape of the dose curve; as a rule, active = well fitted curve in the direction sought with a large enough effect; inconclusive = small, poorly fitted or top-dose-only effect, or another doubt; inactive = no such curve, though single readings can be large; an effect the other way counts as inactive or inconclusive.
# Experiments:
# [1] = biological target: Androgen receptor (Homo sapiens) (UniProt P10275); experiment: qHTS assay for small molecule antagonists of androgen receptor signaling (AID 588516; active = well fitted curve in the direction sought with a large enough effect in the signal ratio, with a control signal flat, not every such curve was filed as active; the % refers to the signal ratio); conditions: AR-UAS-bla HEK293, beta-lactamase ratio, antagonist mode, 16 h; series mostly up to 76.8 µM
# Chain of Androgen receptor (Homo sapiens) (P10275 whole entry, looked up): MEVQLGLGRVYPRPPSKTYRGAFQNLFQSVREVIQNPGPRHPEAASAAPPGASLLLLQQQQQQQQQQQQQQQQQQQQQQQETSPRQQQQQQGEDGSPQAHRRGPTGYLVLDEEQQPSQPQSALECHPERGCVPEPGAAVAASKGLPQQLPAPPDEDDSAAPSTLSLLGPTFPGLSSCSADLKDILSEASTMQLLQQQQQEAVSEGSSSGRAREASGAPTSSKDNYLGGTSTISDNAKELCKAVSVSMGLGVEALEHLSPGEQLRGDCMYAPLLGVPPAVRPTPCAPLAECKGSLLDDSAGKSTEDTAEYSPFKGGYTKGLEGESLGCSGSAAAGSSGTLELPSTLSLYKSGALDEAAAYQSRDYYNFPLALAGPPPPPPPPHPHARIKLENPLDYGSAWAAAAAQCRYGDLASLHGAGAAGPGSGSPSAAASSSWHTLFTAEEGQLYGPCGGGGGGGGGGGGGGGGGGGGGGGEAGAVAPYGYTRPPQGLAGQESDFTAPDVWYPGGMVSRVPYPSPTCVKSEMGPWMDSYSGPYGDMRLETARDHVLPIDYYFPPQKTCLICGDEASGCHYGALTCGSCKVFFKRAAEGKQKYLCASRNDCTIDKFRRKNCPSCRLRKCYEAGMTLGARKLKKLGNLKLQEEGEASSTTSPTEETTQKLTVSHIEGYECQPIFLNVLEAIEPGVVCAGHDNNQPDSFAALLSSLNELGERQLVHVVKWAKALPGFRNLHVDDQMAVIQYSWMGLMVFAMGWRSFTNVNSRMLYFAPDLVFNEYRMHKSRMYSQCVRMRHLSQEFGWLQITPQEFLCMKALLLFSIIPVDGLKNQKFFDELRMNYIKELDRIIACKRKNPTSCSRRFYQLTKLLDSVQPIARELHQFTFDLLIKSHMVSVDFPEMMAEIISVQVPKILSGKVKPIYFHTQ
# How it was run: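 Compounds tested in titration against 10 nM R1881 in AR-responsive bla reporter HEK 293 cells; CCF4 fluorescence (460/530 nm) after 16 h exposure gave IC50 and efficacy.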
# [2] = Cell Viability - Jurkat (AID 426;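 active = dose-dependent loss of cell ATP signal giving a full or clear fitted curve, ranked by lower potency value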;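 also: potency is read from the fitted curve at half-maximal effect; cells exposed to compound for 40 hours at 37 °C before ATP read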); conditions: qHTS
# How it was run: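 Seed 5000 Jurkat E6-1 cells/well; add compound; incubate 40 hr at 37 °C; add CellTiter-Glo; wait 20 min at room temperature; read luminescence. Fit concentration-response with Hill equation for AC50.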
# [3] = qHTS assay to identify small molecules that stimulate interleukin-8 (IL-8) secretion (AID 651758; active = well fitted activation curve with a large enough effect in the signal ratio; the % refers to the signal ratio); conditions: HTRF ratio (665/615); series mostly up to 92.2 µM
# How it was run: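 Secreted IL-8 measured by TR-FRET sandwich (cryptate and XL665 antibodies) from THP-1 cells exposed to compound overnight (16 hrs, 37 C).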
# [4] = biological target: Peroxisome proliferator-activated receptor delta (Homo sapiens) (UniProt Q03181); experiment: qHTS assay for small molecule antagonists of peroxisome proliferator-activated receptor delta signaling (AID 588535; active = well fitted inhibition curve with a large enough effect in the signal ratio, with a control signal flat, not every such curve was filed as active; the % refers to the signal ratio); conditions: HEK293T PPARd-UAS-bla, beta-lactamase FRET ratio, 18 h; series mostly up to 76.7 µM
# Chain of Peroxisome proliferator-activated receptor delta (Homo sapiens) (Q03181 whole entry, looked up): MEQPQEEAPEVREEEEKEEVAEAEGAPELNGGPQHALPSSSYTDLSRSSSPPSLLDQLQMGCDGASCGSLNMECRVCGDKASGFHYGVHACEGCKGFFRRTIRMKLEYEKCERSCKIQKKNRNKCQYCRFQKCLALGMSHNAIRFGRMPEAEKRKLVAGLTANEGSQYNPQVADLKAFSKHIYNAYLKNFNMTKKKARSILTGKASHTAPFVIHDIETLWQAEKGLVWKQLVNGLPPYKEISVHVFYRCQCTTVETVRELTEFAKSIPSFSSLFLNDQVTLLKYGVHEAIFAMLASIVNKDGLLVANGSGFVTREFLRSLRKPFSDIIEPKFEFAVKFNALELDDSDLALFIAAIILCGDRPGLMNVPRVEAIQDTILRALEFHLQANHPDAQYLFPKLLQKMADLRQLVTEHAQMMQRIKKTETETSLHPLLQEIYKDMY
# How it was run: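 Cell-based beta-lactamase assay in antagonist mode: 4000 HEK293T PPAR-delta-UAS-bla cells per well, 5 hr preincubation then 18 hr compound incubation at 37 C. IC50 obtained by Hill equation fitting.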
# [5] = biological target: Cytochrome P450 3A4 (Homo sapiens) (UniProt P08684); experiment: qHTS Assay for Activators of Cytochrome P450 3A4 (AID 885); conditions: recombinant CYP3A4, Luciferin-PPXE luminescence, 60 min; series mostly up to 57.1 µM; also: nearly all actives have a fitted effect of over 65% in size
# Chain of Cytochrome P450 3A4 (Homo sapiens) (P08684 whole entry, looked up): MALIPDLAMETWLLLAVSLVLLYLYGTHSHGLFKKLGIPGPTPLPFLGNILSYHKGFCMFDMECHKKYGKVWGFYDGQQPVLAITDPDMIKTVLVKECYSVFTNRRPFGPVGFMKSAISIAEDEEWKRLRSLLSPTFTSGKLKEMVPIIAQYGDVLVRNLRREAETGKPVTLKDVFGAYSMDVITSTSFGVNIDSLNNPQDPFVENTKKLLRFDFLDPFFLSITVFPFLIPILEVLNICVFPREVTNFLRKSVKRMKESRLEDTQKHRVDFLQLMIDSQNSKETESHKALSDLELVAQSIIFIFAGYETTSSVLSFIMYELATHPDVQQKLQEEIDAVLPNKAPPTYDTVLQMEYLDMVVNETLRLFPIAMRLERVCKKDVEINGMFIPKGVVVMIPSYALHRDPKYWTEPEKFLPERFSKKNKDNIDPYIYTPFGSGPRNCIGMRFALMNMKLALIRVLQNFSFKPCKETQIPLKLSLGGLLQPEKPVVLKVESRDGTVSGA
# How it was run: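 Quantitative HTS format: compounds preincubated with 20nM human CYP3A4 and Luciferin-PPXE substrate at KM, reaction started by NADPH regeneration, stopped after 60 min, luciferase luminescence read 20 min later.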
# [6] = AP1 Signaling Pathway (AID 357; active = well fitted curve in either direction with a large enough effect, not every such curve was filed as active;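 also: ME-180 reporter cells stimulated with EGF at its EC50 level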); conditions: ME-180 AP-1-bla reporter, EGF-induced, beta-lactamase ratio, 5 h; series mostly up to 17.2 µM
# How it was run: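 Cells are seeded overnight, exposed to compound titrations and an EC50 level of EGF for 5 hours at 37 °C, then loaded with CCF4 dye for 2.5 hours. Beta-lactamase activity under the AP-1 element is read as a blue/green ratio.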
# [7] = NFAT Signaling Pathway (AID 444; active = well fitted curve in either direction with a large enough effect, not every such curve was filed as active;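 also: carbachol stimulus at about its EC50 of 1 µM final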); conditions: Jurkat NFAT-bla M1, carbachol, beta-lactamase ratio, 5 h
# How it was run: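 Read-out: CCF4 FRET ratio (460 nm/530 nm) after 1 h RT dye loading, used for %activity and AC50 from titration series. Cells: Jurkat NFAT-β-lactamase/M1 line, treated with compound plus 1 uM carbachol for 5 h, 37 °C.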
# [8] = Stat Signaling Pathway (AID 446; active = well fitted curve in either direction with a large enough effect, not every such curve was filed as active;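 also: ME-180 cervical cancer cells given 40 pM IL-6 alongside compound; SIE-controlled beta-lactamase reporter measured as 460/530 nm FRET emission ratio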); conditions: ME-180 (cervical carcinoma) SIE beta-lactamase reporter, IL-6 stimulated, 5 h; series mostly up to 17.2 µM
# How it was run: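 IL-6/STAT signaling read in ME-180 cells via an SIE beta-lactamase reporter. Stimulus was 40 pM IL-6 (its AC50) for 5 hrs, so both activation and inhibition register.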
# [9] = biological target: Glucocorticoid receptor (Homo sapiens) (UniProt P04150); experiment: GR-EFC Redistribution (AID 451; calls by dose curve; also: potency is read from the fitted curve at half-maximal effect); conditions: CHO-K1 GR-EFC translocation, beta-gal luminescence, 2 h
# Chain of Glucocorticoid receptor (Homo sapiens) (P04150 whole entry, looked up, the tested form may be a part): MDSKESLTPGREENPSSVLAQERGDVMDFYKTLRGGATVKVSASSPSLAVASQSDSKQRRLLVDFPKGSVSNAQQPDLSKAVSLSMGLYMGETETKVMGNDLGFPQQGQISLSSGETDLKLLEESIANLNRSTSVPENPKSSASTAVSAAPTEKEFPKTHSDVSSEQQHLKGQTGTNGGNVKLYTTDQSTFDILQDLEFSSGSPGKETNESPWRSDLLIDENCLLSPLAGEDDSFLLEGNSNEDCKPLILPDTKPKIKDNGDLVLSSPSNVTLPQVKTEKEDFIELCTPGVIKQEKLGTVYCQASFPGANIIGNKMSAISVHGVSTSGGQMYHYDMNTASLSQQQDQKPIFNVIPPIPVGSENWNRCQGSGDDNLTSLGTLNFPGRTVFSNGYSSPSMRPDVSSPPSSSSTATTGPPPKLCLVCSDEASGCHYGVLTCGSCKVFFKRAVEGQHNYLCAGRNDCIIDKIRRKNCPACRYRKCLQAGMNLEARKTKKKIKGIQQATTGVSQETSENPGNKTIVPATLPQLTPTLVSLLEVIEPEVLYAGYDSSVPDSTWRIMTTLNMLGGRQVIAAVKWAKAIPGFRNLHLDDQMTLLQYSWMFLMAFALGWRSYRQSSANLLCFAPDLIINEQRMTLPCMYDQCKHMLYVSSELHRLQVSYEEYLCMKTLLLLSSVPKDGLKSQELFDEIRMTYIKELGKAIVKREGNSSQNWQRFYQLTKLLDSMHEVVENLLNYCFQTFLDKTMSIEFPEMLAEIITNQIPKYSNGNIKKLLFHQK
# How it was run: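 Translocation of GR-ED fusion to nuclear EA restores b-gal, read by luminescence after 1 h room-temperature detection. Engineered CHO-K1 biosensor cells, 1,000/well, exposed 2 h at 37 C to titrations up to 46 uM final.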
# [10] = biological target: 3',5'-cyclic-AMP phosphodiesterase 4B (Homo sapiens) (UniProt Q07343); experiment: qHTS Assay for Inhibitors of PDE-IV (AID 607; active = well fitted activation curve with a large enough effect in the main read-out, with a control signal flat, not every such curve was filed as active); conditions: HEK293 ACTOne CNG channel cells, membrane potential fluorescence; series mostly up to 22.9 µM
# Chain of 3',5'-cyclic-AMP phosphodiesterase 4B (Homo sapiens) (Q07343 whole entry, looked up): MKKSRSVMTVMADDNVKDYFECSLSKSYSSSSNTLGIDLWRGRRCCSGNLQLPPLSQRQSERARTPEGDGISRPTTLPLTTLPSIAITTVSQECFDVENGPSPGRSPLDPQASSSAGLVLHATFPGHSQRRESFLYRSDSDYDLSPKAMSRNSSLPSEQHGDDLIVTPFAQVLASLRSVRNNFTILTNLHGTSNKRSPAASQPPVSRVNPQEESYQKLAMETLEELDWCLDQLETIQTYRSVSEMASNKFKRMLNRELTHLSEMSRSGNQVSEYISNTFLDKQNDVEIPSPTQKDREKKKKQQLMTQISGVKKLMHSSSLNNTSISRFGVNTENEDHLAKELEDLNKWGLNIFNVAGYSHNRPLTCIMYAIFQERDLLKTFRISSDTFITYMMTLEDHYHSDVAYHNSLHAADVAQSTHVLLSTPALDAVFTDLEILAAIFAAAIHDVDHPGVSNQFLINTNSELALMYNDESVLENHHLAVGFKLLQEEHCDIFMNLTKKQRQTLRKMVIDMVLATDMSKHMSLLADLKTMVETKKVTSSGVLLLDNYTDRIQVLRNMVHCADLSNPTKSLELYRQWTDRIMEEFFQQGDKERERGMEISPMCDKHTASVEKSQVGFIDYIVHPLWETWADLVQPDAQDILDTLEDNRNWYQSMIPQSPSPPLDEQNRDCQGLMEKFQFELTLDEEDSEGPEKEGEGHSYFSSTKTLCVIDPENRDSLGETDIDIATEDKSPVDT
# How it was run: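 Live HEK293 cells with a modified cyclic nucleotide-gated (CNG) channel report intracellular cAMP via membrane-potential dye fluorescence (ex 535/em 590 nm). Endogenous PDE-IV was targeted. Compounds were tested at up to 22.9 uM final; RO 20-1724 100 uM served as control.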
# [11] = biological target: ATP-dependent 6-phosphofructokinase (Trypanosoma brucei brucei) (UniProt O15648); experiment: qHTS Assay to Find Inhibitors of T. brucei phosphofructokinase: hit validation (AID 492961);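 also: luminescence reports ADP formed as PFK phosphorylates fructose-6-phosphate with ATP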; conditions: T. brucei PFK, ADP-Glo luminescence; series mostly up to 51.4 µM
# How it was run: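 In this biochemical qHTS validation, titrated compounds were tested against 1.25 nM PFK with 0.1 mM ATP and 0.5 mM F6P. Percent activity came from controls lacking or containing enzyme.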
# [12] = qHTS profiling for inhibitors of Plasmodium falciparum proliferation (AID 504749); also: nearly all actives have a fitted effect of over 60% in size; conditions: P. falciparum in erythrocytes, SYBR Green DNA, 72 h
# How it was run: (§1)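 Three-day growth assay of blood-stage parasites in erythrocytes (0.3% parasitemia, 2.5% hematocrit) at 37 C, 5% CO2, quantified by SYBR Green DNA staining after overnight detergent lysis.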
# AS120 = experiment: as above; conditions: P. falciparum in erythrocytes, SYBR Green DNA, 72 h; series mostly up to 28.7 µM
# How it was run: as §1
# CP203 = experiment: as above; conditions: P. falciparum in erythrocytes, SYBR Green DNA, 72 h; series mostly up to 28.7 µM
# How it was run: as §1
# DFO2036 = experiment: as above; conditions: P. falciparum in erythrocytes, SYBR Green DNA, 72 h; series mostly up to 28.7 µM
# How it was run: as §1
# W2 = experiment: as above; conditions: P. falciparum in erythrocytes, SYBR Green DNA, 72 h; series mostly up to 12.8 µM
# How it was run: as §1
# [13] = Confirmation and Secondary Assay for Modulators of Hemoglobin Beta Chain Splicing at IVS2 654 locus (AID 910); conditions: HeLa EGFP-654 splicing reporter, GFP fluorescence, 48 h; series mostly up to 46.1 µM;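 also: HeLa cells stably carrying EGFP split by mutant beta-globin IVS2-654 intron; per-well total GFP intensity by laser scanning cytometry after 2-day treatment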
# How it was run: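 Readout: per-well total peak green fluorescence (488 nm ex, 500–520 nm em) from objects 5–250 µm, reflecting correct splicing of an EGFP-654 reporter. Compounds were applied for 2 days at 37 °C to overnight-plated HeLa EGFP-654 cells; controls were DMSO and 500 nM IVS2-654 PNA.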
# [14] = Confirmation and Secondary Assay for Modulators of Hemoglobin Beta Chain Splicing at IVS2 705 locus (AID 930); conditions: HeLa EGFP-705 splicing reporter, GFP fluorescence, 48 h; series mostly up to 46.1 µM;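 also: HeLa cells stably expressing the EGFP-705 splicing reporter; GFP fluorescence per well restored by corrected splicing of the IVS2-705 intron in EGFP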
# How it was run: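 Fluorescence gain (488 nm laser, 500-520 nm PMT) reflects restored correct splicing of a mutant IVS2-705 intron inside EGFP in stably transfected HeLa cells after 2-day compound treatment.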
# [15] = biological target: Ubiquitin carboxyl-terminal hydrolase 1 (Homo sapiens) (UniProt O94782); experiment: Inhibitors of USP1/UAF1: Pilot qHTS (AID 504865); conditions: purified USP1/UAF1, Ub-rhodamine cleavage fluorescence; series mostly up to 114 µM; also: nearly all actives have a fitted effect of over 35% in size; also: potency is read from the fitted curve at half-maximal effect;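 as to activity change, negative = inhibition: rhodamine fluorescence freed from ubiquitin-rhodamine substrate followed over time; top concentration of the series differs between compounds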
# Chain of Ubiquitin carboxyl-terminal hydrolase 1 (Homo sapiens) (O94782 whole entry, looked up): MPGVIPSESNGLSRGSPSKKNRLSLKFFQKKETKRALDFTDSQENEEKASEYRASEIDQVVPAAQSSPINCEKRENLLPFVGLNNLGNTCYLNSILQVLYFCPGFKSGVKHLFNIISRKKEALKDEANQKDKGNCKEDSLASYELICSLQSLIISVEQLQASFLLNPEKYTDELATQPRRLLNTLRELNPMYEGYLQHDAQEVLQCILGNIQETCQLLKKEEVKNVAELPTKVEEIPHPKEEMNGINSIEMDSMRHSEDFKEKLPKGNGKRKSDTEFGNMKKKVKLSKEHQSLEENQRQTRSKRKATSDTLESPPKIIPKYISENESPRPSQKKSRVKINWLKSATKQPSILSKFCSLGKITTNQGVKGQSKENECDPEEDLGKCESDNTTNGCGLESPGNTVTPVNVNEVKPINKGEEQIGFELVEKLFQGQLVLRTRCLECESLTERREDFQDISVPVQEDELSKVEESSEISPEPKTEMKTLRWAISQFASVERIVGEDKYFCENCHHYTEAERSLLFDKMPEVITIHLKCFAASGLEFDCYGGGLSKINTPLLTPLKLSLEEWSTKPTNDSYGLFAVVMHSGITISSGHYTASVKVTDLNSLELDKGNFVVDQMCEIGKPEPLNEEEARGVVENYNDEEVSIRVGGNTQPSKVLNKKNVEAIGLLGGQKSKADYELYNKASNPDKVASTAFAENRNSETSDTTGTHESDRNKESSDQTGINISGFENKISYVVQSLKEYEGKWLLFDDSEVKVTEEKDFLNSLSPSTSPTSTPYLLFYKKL
# How it was run: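 Enzyme-free wells gave the negative control, while test wells held 1nM USP1/UAF1 preincubated with compound for 15 min at room temperature. Ub-Rho at 150nM final started the reaction, and fluorescence at 480/540 nm was recorded kinetically.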
# [16] = biological target: Cytochrome P450 1A2 (Homo sapiens) (UniProt P05177); experiment: p450-cyp1a2 (AID 410; calls by dose curve; also: potency is read from the fitted curve at half-maximal effect); conditions: recombinant CYP1A2, luciferin-ME demethylation, luminescence; series mostly up to 25.6 µM
# Chain of Cytochrome P450 1A2 (Homo sapiens) (P05177 whole entry, looked up): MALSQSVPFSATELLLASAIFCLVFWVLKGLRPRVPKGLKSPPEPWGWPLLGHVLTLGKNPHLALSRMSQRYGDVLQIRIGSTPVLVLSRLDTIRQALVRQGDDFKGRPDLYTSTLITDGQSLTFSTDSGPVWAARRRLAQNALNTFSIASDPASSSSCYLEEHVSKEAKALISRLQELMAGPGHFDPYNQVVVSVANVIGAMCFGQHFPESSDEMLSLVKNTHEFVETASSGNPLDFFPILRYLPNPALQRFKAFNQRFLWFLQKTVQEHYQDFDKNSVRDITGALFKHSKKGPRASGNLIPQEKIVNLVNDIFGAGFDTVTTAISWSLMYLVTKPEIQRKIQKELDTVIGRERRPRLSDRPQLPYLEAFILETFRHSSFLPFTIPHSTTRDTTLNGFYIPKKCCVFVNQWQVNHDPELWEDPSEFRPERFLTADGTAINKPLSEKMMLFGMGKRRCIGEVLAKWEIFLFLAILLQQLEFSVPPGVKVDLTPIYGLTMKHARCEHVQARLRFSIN
# How it was run: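 Inhibition was calculated relative to 57 uM furafylline (full inhibition). The reaction used human CYP1A2 at 20nM with Luciferin-ME at its Km, 100uM, driven by an NADPH-regenerating system for 60 min at room temperature.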
smiles,measurement,setting,value
O=C(Cl)/C=C/C(=O)Cl,Potency,[1],inactive
Nc1c(Cl)c(Cl)nc(C(=O)O)c1Cl,Potency,[2],> 92 µM
same,Potency,[3],inactive
Oc1ccc(Cl)cc1Cl,Potency,[2],> 92 µM
CCC[CH2][Sn]([Cl])([Cl])[Cl],Potency,[2],> 92 µM
ClC(Cl)=C(Cl)Cl,Potency,[2],> 92 µM
same,Potency,[3],inactive
O=NN(CCO)CCO,Potency,[2],> 92 µM
same,Potency,[1],inactive
CCOc1ccc(N)cc1,Potency,[2],> 92 µM
same,Potency,[3],inactive
C=CC(=C)C,Potency,[2],> 92 µM
same,Potency,[4],inactive
COc1ccc(N)cc1,Potency,[2],> 92 µM
same,Potency,[5],inactive
same,Potency,[3],inactive
CC(C)(c1ccccc1)c1ccc(O)cc1,Potency,[2],> 92 µM
same,Potency,[5],inactive
same,Potency,[3],inactive
OCC(Br)CBr (centres undefined),Potency,[2],> 92 µM
same,Potency,[4],inactive
S=C=Nc1cccc2ccccc12,Potency,[2],> 92 µM
same,Potency,[5],inactive
same,Potency,[1],inactive
same,Potency,[3],inactive
CN=C=S,Potency,[2],> 92 µM
same,Potency,[4],inactive
BrCCBr,Potency,[2],> 92 µM
same,Potency,[4],inactive
C=C(Cl)Cl,Potency,[2],> 92 µM
same,Potency,[1],inactive
same,Potency,[4],inactive
same,Potency,[3],inactive
CCCCCCCC(=O)Cl,Potency,[2],> 92 µM
same,Potency,[3],inactive
N#CCCCl,Potency,[2],> 92 µM
same,Potency,[3],inactive
O=[N+]([O-])c1ccc(Cl)c(Cl)c1,Potency,[2],> 92 µM
CCN(CC)c1ccccc1,Potency,[1],inactive
CCOP(=S)(OCC)SCSC(C)(C)C,Potency,[2],> 92 µM
same,Potency,[4],inactive
C=CCOC(C)=O,Potency,[2],> 92 µM
ClC(Cl)(Cl)c1ccccc1,Potency,[2],> 92 µM
C[C@H]1CN(C2CCC(C#N)(c3ccc(F)cc3)CC2)CC[C@@]1(C(=O)O)c1ccccc1 (some centres undefined),outcome,[6],inactive
same,"activity change, negative = inhibition",[7]; at 17.2 µM (top of the series),-14%
same,outcome,[8],inactive
same,Potency,[9],> 20.6 µM
same,Potency,[10],inactive
same,Potency,[11],inactive
same,"activity, negative = inhibition","[12]; at 12.8 µM (top of the series), parasite line A",1.54%
same,"activity, negative = inhibition","[12]; at 12.8 µM (top of the series), parasite line B",12.6%
same,Potency,AS120,inactive
same,Potency,CP203,inactive
same,Potency,DFO2036,inactive
same,Potency,W2,inactive
C=CCOC(=O)c1ccccc1N,Potency,[1],inactive
same,Potency,[3],inactive
COc1cc(OC)c2c(c1)OC(c1ccc(OC)c(OC)c1)C(O)C2 (centres undefined),Potency,[13],inactive
same,Potency,[14],inactive
same,Potency,[15],inactive
c1cc2c(cc1C1OC[C@@H]3C(c4ccc5c(c4)OCO5)OCC13)OCO2 (some centres undefined),Potency,[5],inactive
same,Potency,[13],inactive
same,Potency,[14],inactive
CC1O[C@@H](OC2CC[C@@]3(C=O)C4CC[C@]5(C)C(C6=CC(=O)OC6)CC[C@@]5(O)C4CC[C@]3(O)C2)C(O)C(O)C1O (some centres undefined),Potency,[13],inactive
same,Potency,[14],inactive
same,Potency,[15],inactive
ClC(Cl)=C(Cl)C(Cl)=C(Cl)Cl,Potency,[3],inactive
c1ccc(OP(Oc2ccccc2)Oc2ccccc2)cc1,Potency,[3],inactive
CC1=CCCC2C1(C)CCC(C)C2(C)CC/C(C)=C/C[n+]1cn(C)c2c(N)ncnc21 (centres undefined),Potency,[5],inactive
same,Potency,[13],inactive
same,Potency,[14],inactive
CCOP(=S)(OCC)Oc1ccc([N+](=O)[O-])cc1,Potency,[5],inactive
same,Potency,[4],inactive
N[C@H]1C[C@H]1c1ccccc1,outcome,[6],inactive
same,Potency,[16],5.01 µM (active)
same,"activity change, negative = inhibition",[7]; at 17.2 µM (top of the series),-3.83%
same,outcome,[8],inactive
same,Potency,[10],inactive
same,Potency,[11],inactive
same,Potency,[15],inactive
same,"activity, negative = inhibition","[12]; at 28.7 µM (top of the series), parasite line A",10.1%
same,"activity, negative = inhibition","[12]; at 28.7 µM (top of the series), parasite line B",3.27%
same,Potency,AS120,inactive
same,Potency,CP203,inactive
same,Potency,DFO2036,inactive
same,Potency,W2,inactive
N#Cc1ccc(CN2CC[C@@]3(CCCNC3)C2)cc1,outcome,[6],inactive
same,"activity change, negative = inhibition",[7]; at 7.69 µM (top of the series),-7.45%
same,outcome,[8],inactive
same,Potency,[9],> 46 µM
same,Potency,[10],inactive
same,Potency,[5],inactive
C/C=C1\C[N@@+]2(C)CC[C@@]34C(=C(C=O)[C@H]1C[C@H]32)Nc1ccccc14,outcome,[6],inactive
same,Potency,[16],inactive
same,"activity change, negative = inhibition",[7]; at 17.2 µM (top of the series),-3.46%
same,outcome,[8],inactive
same,Potency,[9],> 20.6 µM
same,Potency,[10],inactive
same,Potency,[5],inactive
same,Potency,[15],inactive
[O-][Br+2]([O-])O,Potency,[1],inactive
same,Potency,[3],inactive
C=CC(N)=O,Potency,[3],inactive
Cc1ccc(O)c(C)c1,Potency,[4],inactive
Clc1cccc(C(Cl)(Cl)Cl)n1,Potency,[5],inactive
same,Potency,[1],inactive
same,Potency,[3],inactive
C[N+](C)(C)Cc1ccccc1,Potency,[3],inactive
CN(C)[C@@H]1C(=O)C(C(N)=O)=C(O)[C@]2(O)C(=O)C3=C(O)c4c(O)cccc4[C@@](C)(O)[C@H]3[C@H](O)[C@@H]12,outcome,[6],inactive
same,Potency,[16],inactive
same,"activity change, negative = inhibition",[7]; at 17.2 µM (top of the series),-3.39%
same,Potency,[10],inactive
same,Potency,[15],31.6 µM (active)
Cc1cccc(C#N)c1,Potency,[4],inactive
CCCCOCCOP(=O)(OCCOCCCC)OCCOCCCC,Potency,[5],inactive
Clc1nc(Cl)nc(Cl)n1,Potency,[4],inactive
CC(C)(C)C(=O)C(Oc1ccc(Cl)cc1)n1cncn1 (centres undefined),Potency,[5],inactive
same,Potency,[14],inactive
same,Potency,[15],inactive
same,Potency,[4],inactive
CCCC(=O)Cl,Potency,[3],inactive
CCCSC(=O)Cl,Potency,[3],inactive
Cc1ccc([N+](=O)[O-])cc1C,Potency,[3],inactive
C[C@@]12CCC(Cl)C[C@H]1CCC1C2CC[C@]2(C)C(=O)CCC12 (some centres undefined),Potency,[14],inactive
